Bioassay records as filed in PubChem.
MCF10A rerep: A quantitative high throughput screen for small molecules that induce DNA re-replication in MCF 10a normal breast cells; Potency, µM (titrated, usually from 46.1 µM), actives largely listed as activators; MCF 10A DNA re-replication, Hoechst nuclear intensity, 48 h; hit rate 2.9% among 350,000; AID 624296, 2012; also: nearly all actives have a fitted effect of over 50% in size
HT1080NT lethal: qHTS for induction of synthetic lethality in tumor cells producing 2HG: qHTS for the HT-1080-NT fibrosarcoma cell line; HT-1080-NT fibrosarcoma viability, CellTiter-Glo ATP luminescence, 48 h; Potency, µM (top dose mostly 46.1 µM), usual class: cytotoxic; hit rate 1.6% among 360,000; AID 686970, 2013;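 also: NT is the 2HG producing partner of a matched IDH1 knockdown line; nearly all actives have a fitted effect of over 55% in size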
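A 48-hour cytotoxicity screen used HT-1080-NT cells plated 2 hours before compound delivery. ATP-based CellTiter-Glo luminescence measured viability, normalized to DMSO and no-cell controls.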
KB-3-1 tox: qHTS assay for MDR1-selective chemotherapeutics: Primary screen using the parental adenocarcinoma cell KB-3-1 | KB-3-1 viability, CellTiter-Glo ATP luminescence, 72 h | Potency, µM (doses to about 46.1 µM), hits mostly cytotoxic | hit rate 1.4% among 400,000 | AID 1347075, 2019; also: nearly all actives have a fitted effect of over 60% in size
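KB-3-1 parental drug-naive adenocarcinoma cells in DMEM/10% FBS, incubated 72 h at 37 C with pin-transferred compounds across a concentration series. Viability by CellTiter-Glo luminescence; concentration-response curves fitted after normalization.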
SW480 rereplic: A quantitative high throughput screen for small molecules that induce DNA re-replication in SW480 colon adenocarcinoma cells | Potency, µM (top dose mostly 46.1 µM), most hits filed as activators | hit rate 1.8% among 340,000 | AID 624297, 2012 | SW480 DNA re-replication, Hoechst DNA content imaging, 48 h; also: nearly all actives have a fitted effect of over 55% in size
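Per well, 250 cells were exposed to pinned compound for 48 hr. Nuclear DNA was visualised with Hoechst (40 min, 37 C) and total object intensity recorded by fluorescence scanning.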
KB-V1 MDR tox: qHTS assay for MDR1-selective chemotherapeutics: Primary screen using the drug-selected MDR subline cells KB-V1 | hit rate 3.4% among 400,000 | Potency, µM (series often up to 46.1 µM), usual class: cytotoxic | KB-V1 MDR cells viability, CellTiter-Glo, 72 h | AID 1347076, 2019; also: nearly all actives have a fitted effect of over 60% in size
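Luminescent ATP read-out (CellTiter-Glo, 10 min) measures survival of drug-selected KB-V1 MDR cells after 72 h, 37 degrees C compound exposure. Medium: phenol-red-free DMEM, 10% FBS. Values from fitted concentration-response curves.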
HT1080 IDH1KD tx: qHTS for induction of synthetic lethality in tumor cells producing 2HG: qHTS for the HT-1080-IDH1KD cell line. HT-1080 IDH1 knockdown viability, ATP luminescence, 48 h. Potency, µM (top dose mostly 46.1 µM), most hits filed as cytotoxic. hit rate 2% among 360,000. AID 686971, 2013
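% activity derives from luminescence (CellTiter-Glo), normalised to DMSO and no-cell wells. HT-1080-IDH1KD cells, 750/well, had 48 h compound exposure at 37 °C.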
Numbers stand for hits. Hits are enriched below; roughly 7.9% of the tested compounds scored in any of these assays. Calls follow the shape of the dose curve; as a rule, active = well fitted curve in the direction sought with a large enough effect; inconclusive = small, poorly fitted or top-dose-only effect, or another doubt; inactive = no such curve, though single readings can be large; an effect the other way counts as inactive or inconclusive.

`COc1cc(/C=N/NC(=O)CCN2CCN(C(c3ccccc3)c3ccccc3)CC2)ccc1O` gave MCF10A rerep inconclusive, HT1080NT lethal inactive, KB-3-1 tox inactive, SW480 rereplic inconclusive, KB-V1 MDR tox inactive and HT1080 IDH1KD tx inconclusive.
For CCc1ccc(N(C(=O)c2ccoc2C)C(C(=O)NC2CCCC2)c2ccc(OC)cc2)cc1 (stereo unspecified) the results were MCF10A rerep inactive, HT1080NT lethal inactive, KB-3-1 tox inactive, SW480 rereplic inactive, KB-V1 MDR tox inconclusive and HT1080 IDH1KD tx inactive.
Screening Cc1ccccc1OCC(=O)Nc1ccc2nc(SCC(=O)N(C)c3ccccc3)sc2c1 returned KB-3-1 tox inactive and KB-V1 MDR tox inconclusive.
C=Cc1ccc(COc2ccc3oc(-c4ccccc4)c(C(=O)OCC)c3c2)cc1 was read as KB-3-1 tox inactive and KB-V1 MDR tox inactive.
`COc1cc(OC)c(C(=O)Nc2cc(Cl)ccc2-n2cncn2)cc1OC` gave MCF10A rerep inactive, HT1080NT lethal inactive, KB-3-1 tox inactive, SW480 rereplic 5.2µM, KB-V1 MDR tox inactive and HT1080 IDH1KD tx inactive.
`COc1ccc2nc(N3CCCC3)c(C#N)cc2c1` gave MCF10A rerep inconclusive, HT1080NT lethal inactive, KB-3-1 tox inactive, SW480 rereplic inconclusive, KB-V1 MDR tox 13µM and HT1080 IDH1KD tx inactive.
For CN1C2=CC=CC=CC2=[N+](C)C12C([N+](=O)[O-])=CC(=[N+]([O-])[O-])C=C2[N+](=O)[O-] (stereo unspecified) the results were MCF10A rerep inconclusive, HT1080NT lethal inconclusive, KB-3-1 tox inactive, SW480 rereplic 0.65µM, KB-V1 MDR tox inactive and HT1080 IDH1KD tx 2.1µM.
Screening CCCN1C(=O)c2[nH]nc(-c3cc(Cl)c(C)cc3O)c2C1c1ccc(O)c(OC)c1 (stereo unspecified) returned MCF10A rerep inactive, HT1080NT lethal inconclusive, KB-3-1 tox inactive, SW480 rereplic inactive, KB-V1 MDR tox inactive and HT1080 IDH1KD tx 16µM.
Screening CCc1nc(N2CCCCC2)c2oc3ccccc3c2n1 returned MCF10A rerep inactive, HT1080NT lethal inconclusive, KB-3-1 tox inactive, SW480 rereplic inconclusive, KB-V1 MDR tox inconclusive and HT1080 IDH1KD tx inconclusive.
Cc1sc2nc(SCc3nnc(-c4cccs4)o3)n(C3CCCC3)c(=O)c2c1C was read as MCF10A rerep inconclusive, HT1080NT lethal inactive, KB-3-1 tox inactive, SW480 rereplic inactive, KB-V1 MDR tox 21µM and HT1080 IDH1KD tx inactive.
CC(=O)N1CCN(c2ccc(Oc3ccc([N+](=O)[O-])c(C(F)(F)F)c3)cc2)CC1 was read as MCF10A rerep inconclusive, HT1080NT lethal inconclusive, KB-3-1 tox inconclusive, SW480 rereplic inactive, KB-V1 MDR tox 5.2µM and HT1080 IDH1KD tx inactive.
Cc1ccc(-c2[nH]c(-c3ccc(C(=O)O)cc3)nc2-c2ccccc2)cc1 was read as MCF10A rerep 9.2µM, HT1080NT lethal inactive, KB-3-1 tox inactive, SW480 rereplic inconclusive, KB-V1 MDR tox inactive and HT1080 IDH1KD tx inactive.
For CCCNC(=O)C1(C)CCCN(Cc2csc(-c3ccccc3)n2)C1 (stereo unspecified) the results were HT1080NT lethal inactive, KB-3-1 tox inconclusive, KB-V1 MDR tox inactive and HT1080 IDH1KD tx inactive.
`O=C(Nc1ccccn1)c1ccc(CN(c2ccccc2)S(=O)(=O)c2ccccc2)cc1` gave MCF10A rerep inconclusive, HT1080NT lethal inactive, KB-3-1 tox inactive, SW480 rereplic inactive, KB-V1 MDR tox inactive and HT1080 IDH1KD tx inactive.
Screening COc1cccc(OC)c1CNC(=O)C1CCC(=O)N(CC2CCCCC2)C1 (stereo unspecified) returned MCF10A rerep inactive, HT1080NT lethal inactive, KB-3-1 tox inactive, SW480 rereplic inactive, KB-V1 MDR tox inactive and HT1080 IDH1KD tx inactive.
CN(CC(=O)Nc1cccc(S(=O)(=O)N2CCCC2)c1)CC(=O)Nc1ccc(F)c(F)c1F was read as MCF10A rerep inactive, HT1080NT lethal inactive, KB-3-1 tox inactive, SW480 rereplic inactive, KB-V1 MDR tox 21µM and HT1080 IDH1KD tx inactive.
`Cc1cc2c(cc1C)NC(CC(=O)NCc1ccccc1)C(=O)N2` (stereo unspecified) gave MCF10A rerep 14µM, HT1080NT lethal inactive, KB-3-1 tox inactive, SW480 rereplic inconclusive, KB-V1 MDR tox inconclusive and HT1080 IDH1KD tx inactive.
